Assay results published in PubChem BioAssay AID1851 (National Center for Advancing Translational Sciences (NCATS), 2009).
Where “and” joins values, the source holds several entries; their conditions need not be identical. Equal entries are not always repeated. The campaign covered roughly 16,000 compounds. About 5,800 (36%) were called active. About 23% were inconclusive and are not listed. Calls come from the whole dose curve; as a rule, active = well fitted curve in the direction sought with a large enough effect; inconclusive = small, poorly fitted or top-dose-only effect, or effect the other way; inactive = no such curve, though single readings can be large or run the other way. The list shows a part of the results. The source holds several records for some structures; these can differ, active in one and inactive in another. Square brackets hold non-standard residues; d marks the D form. Peptide text beside a SMILES is read from it.

target: Cytochrome P450 2C19 (Homo sapiens) (UniProt P33261); assay: Cytochrome panel assay with activity outcomes; settings: recombinant CYP, pro-luciferin dealkylation, luminescence, p450-cyp2c19; series mostly up to 57.1 µM
% is set by controls: 0 for no effect and ±100 for the full control effect.

Sequence of Cytochrome P450 2C19 (Homo sapiens) (P33261 whole entry, looked up): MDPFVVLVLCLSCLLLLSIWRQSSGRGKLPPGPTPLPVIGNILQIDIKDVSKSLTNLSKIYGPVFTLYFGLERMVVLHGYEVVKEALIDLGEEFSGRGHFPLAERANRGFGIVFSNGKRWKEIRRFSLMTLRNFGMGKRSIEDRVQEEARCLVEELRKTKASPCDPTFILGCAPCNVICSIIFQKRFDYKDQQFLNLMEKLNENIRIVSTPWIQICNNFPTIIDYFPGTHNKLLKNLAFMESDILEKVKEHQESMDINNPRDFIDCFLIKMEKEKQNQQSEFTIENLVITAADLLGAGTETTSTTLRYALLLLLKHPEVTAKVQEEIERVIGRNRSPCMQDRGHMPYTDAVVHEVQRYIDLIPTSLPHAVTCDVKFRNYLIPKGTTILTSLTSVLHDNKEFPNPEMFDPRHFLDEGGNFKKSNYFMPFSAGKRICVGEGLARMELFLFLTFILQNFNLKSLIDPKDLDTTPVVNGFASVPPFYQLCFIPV

| SMILES | AC50 | activity, negative = inhibition |
| --- | --- | --- |
| Cc1nnc(NS(=O)(=O)c2ccc(N)cc2)s1 | – | 23.1% [at 25.6 µM] (inactive) |
| COc1cc(C2C(C(=O)OCCC#N)=C(C)NC3=C2S(=O)(=O)c2ccccc23)cc(OC)c1OC (stereo not given) | 20 µM (active) | – |
| CCOC(=O)CCN1C(=O)[C@H]2[C@@H]3[C@H](O)[C@H](O)CC(=O)[C@H]3CC[C@H]2C1=O | – | -31.9% [at 11.4 µM] (inactive) |
| COC(=O)Cn1c(CN(Cc2ccccc2)Cc2ccccc2)nc2c1c(=O)[nH]c(=O)n2C | 28.2 µM (active) | – |
| COc1ncc2nc(-c3ccccc3)c(=O)n(C)c2n1 | inactive | – |
| O=C(/C=C/c1cccc([N+](=O)[O-])c1)NCCN1CCOCC1 | inactive | – |
| Nc1nc(SCc2ccccc2)c2ncn(Cc3ccccc3)c2n1 | 2.51 µM (active) | – |
| COc1ccc(C(=O)C(OC(=O)CNC(=O)c2ccco2)c2ccccc2)cc1 (stereo not given) | 10 µM (active) | – |
| COc1ccc(Oc2nccc(-c3ccc(F)cc3)c2C#N)cc1 | inactive | – |
| O=[N+]([O-])c1ccc(N2CCCC2)cc1N1CCCC1 | 4.47 µM (active) | – |
| CCOC(=O)C1CCCN(C(=O)/C=C/c2cccc([N+](=O)[O-])c2)C1 (stereo not given) | 14.1 µM (active) | – |
| NCC(=O)N[C@H](CO)C(=O)O (H-Gly-[dS]-OH) | – | -0.959% [at 11.4 µM] (inactive) |
| Cc1nc(Sc2ccccc2)c(C#N)cc1-c1ccccc1 | 0.631 µM (active) | – |
| COC(=O)c1ccccc1NC(=O)c1cc2nc(C3CC3)cc(C(F)(F)F)n2n1 | inactive | – |
| CN[C@H]1[C@@H](O[C@@H]2[C@H](O[C@@H]3[C@@H](O)[C@@H](O)[C@@H](N=C(N)N)[C@@H](O)[C@@H]3N=C(N)N)O[C@H](C)[C@@]2(O)C=O)O[C@@H](CO)[C@@H](O)[C@H]1O | – | 13.4% [at 25.6 µM] (inactive) |
| Cc1ccc(OC(=O)c2cccc(C(=O)Oc3ccc(C)cn3)n2)nc1 | inactive | – |
| Cn1c(CC(=O)Nc2ccc(Cl)c(Cl)c2)nnc1SCC(=O)N1CCN(c2ccccc2)CC1 | 14.1 µM (active) | – |
| O=C(Nc1ccc(Cl)cc1)OCc1cc(-c2ccccc2)on1 | 0.447 µM (active) | – |
| COc1ccc(C2=NC(C(F)(F)F)(C(F)(F)F)c3c(n(C)c(=O)n(C)c3=O)N2)cc1 | inactive | – |
| COc1ccc(-n2c(=O)c(CCc3ccccc3)nc3cnc(N4CCN(C)CC4)nc32)cc1 | inactive | – |
| CSc1nc(Oc2ccc(=O)[nH]n2)nc(N(C)C)n1 | inactive | – |
| COc1ccc(C2C(C(=O)N3CCN(C)CC3)c3ccccc3C(=O)N2C2CCCCC2)cc1 (stereo not given) | inactive | – |
| CS(=O)(=O)c1ccccc1-c1nc(-c2cc(C(F)(F)F)cc(C(F)(F)F)c2)no1 | inactive | – |

| SMILES | AC50 | activity, negative = inhibition |
| --- | --- | --- |
| CC(C)CN1CCC2(CC1)CCN(S(=O)(=O)c1ccccc1)CC2 | inactive | – |
| C#CCN(C)Cc1ccccc1 | inactive | – |
| Cc1ccc(NC(=S)N2CCN(C3CCCCC3)CC2)cc1 | 6.31 µM (active) | – |
| Cc1ccc(S(=O)(=O)N[C@H](CO)C(=O)O)cc1 | – | -10.2% [at 11.4 µM] (inactive) |
| COc1cccc(-c2cc(NCc3cccnc3)ncn2)c1 | 10 µM (active) | – |
| CC(=O)Oc1ccc(C(c2ccc(OC(C)=O)cc2)c2ccccn2)cc1 | inactive | – |
| CC(C)(C)C1CCC(OCC(O)CN2CCN(c3ccccc3)CC2)CC1 (stereo not given) | inactive | – |
| CN1CCN(c2nc(-c3cccnc3)nc3ccccc23)CC1 | inactive | – |
| COc1ccc2c(OC)c3ccoc3nc2c1OC | inactive | – |
| COc1ccc(C)cc1NC(=O)c1cc2cc3ccc(C)cc3nc2o1 | inactive | – |
| COc1ccc(-c2cc(C(F)(F)F)n3nc(C(=O)N4CCCCC4)cc3n2)cc1 | 14.1 µM (active) | – |
| CC(=O)OC[C@@H]1O[C@H](C/C=N\O[C@@H]2O[C@H](COC(C)=O)[C@@H](OC(C)=O)[C@H](OC(C)=O)[C@H]2OC(C)=O)C=C[C@@H]1OC(C)=O | – | 12.3% [at 11.4 µM] (inactive) |
| CCn1c2ccccc2c2nnc(NCCCO)nc21 | – | 5.92% [at 11.4 µM] (inactive) |
| CS(=O)(=O)N1CCC[C@@]2(CCN(C(=O)Nc3ccccc3)C2)C1 | inactive | – |
| Cc1nc2sccn2c(=O)c1Cl | inactive | – |
| N#Cc1cccc(NC(=O)N2CC3(CCN(C(=O)c4cnccn4)CC3)C2)c1 | inactive | – |
| NC(N)=NC(N)=Nc1cccc(Cl)c1 | inactive | – |
| CCOC(=O)c1cnc2ccc(C)cc2c1Sc1ccccc1C(=O)OC | 1.26 µM (active) | – |
| Cc1ccc(-n2c3c(c(=O)[nH]c2=O)C(NS(=O)(=O)c2ccc(C)cc2)(C(F)(F)F)C(=O)N3)cc1 (stereo not given) | inactive | – |
| COc1cccc(-c2cc(NCc3ccccc3)ncn2)c1 | 7.94 µM (active) | – |
| O=C(OCC(=O)c1ccc([N+](=O)[O-])cc1)/C(=C\c1ccc(Cl)cc1)NC(=O)c1ccccc1 | 3.98 µM (active) | – |
| COc1cc(OC)c(C2N(c3cc(C)on3)C(=O)C3CCCN32)cc1OC (stereo not given) | inactive | – |
| NC1(C(=O)O)C[C@@H](C(=O)O)[C@H](C(=O)O)C1 | inactive and 7.94 µM (active) | – |

| SMILES | AC50 | activity, negative = inhibition |
| --- | --- | --- |
| CO/N=C\[C@@H](NS(=O)(=O)c1ccc(C)cc1)[C@H](C)/C=C\CC(=O)OC | 3.16 µM (active) | – |
| CSc1nnc(-c2sc(-c3ccccc3)nc2C)n1C | inactive | – |
| Cc1cc(C)n(Cc2ccc(NC(=O)c3ccc(COc4ccccc4Br)cc3)cc2)n1 | 3.98 µM (active) | – |
| COC(=O)[C@@]1(Cc2ccc(OC)cc2)[C@H]2c3cc(C(=O)N4CCCC4)n(CCc4c[nH]c5ccc(O)cc45)c3C[C@H]2CN1C(=O)c1ccccc1 | 10 µM (active) | – |
| O=C(CC(c1ccccc1)c1ccccc1)Nc1ccc2c(c1)OCCO2 | 2.82 µM (active) | – |
| O=C(O)Cc1cc(I)c(Oc2ccc(O)c(I)c2)c(I)c1 | inactive | – |
| CCN(CC)c1ccc(NC(=O)c2cccc(F)c2)c(C)c1 | 15.8 µM (active) | – |
| COc1ccc(-n2c(=O)c(-c3ccc(Cl)cc3)nc3cnc(N4CCOCC4)nc32)cc1 | 25.1 µM (active) | – |
| c1ccc(C[C@@H](Nc2cccnc2)c2ccccc2)cc1 | 1 µM (active) | – |
| NC1(C(=O)O)C[C@H](C(=O)O)[C@H](C(=O)O)C1 (stereo not given in full) | 0.398 µM (active) | – |
| O=c1c(CCc2ccccc2)nc2cncnc2n1Cc1ccc(F)cc1 | 6.31 µM (active) | – |
| O=C(c1ccncc1)N1CCC2(CC1)CN(Cc1cc(C(F)(F)F)cc(C(F)(F)F)c1)C2 | inactive | – |
| CN(C)Cc1ccccc1-c1cncnc1NCc1cccnc1 | inactive | – |
| CON(c1nc(N(C)C)nc(N(C)C)n1)S(=O)(=O)c1ccccc1Cl | 4.47 µM (active) | – |
| CN(C)S(=O)(=O)Oc1ccsc1C(=O)Nc1ccc(Cl)cc1 | 0.891 µM (active) | – |
| COc1ccc(-c2csc3c2[N+]2=CCC=C2C3=O)cc1 | 3.98 µM (active) | – |
| CC1=C(C#N)C(Nc2ccc(Cl)cn2)(C(F)(F)F)C(=O)N1 (stereo not given) | 0.794 µM (active) | – |
| CS(=O)(=O)Nc1cccc(-c2ccc3ncnc(NC4CCNCC4)c3c2)c1 | inactive | – |
| CCOc1cccc(CNCCNC(=O)c2nonc2N)c1 | 15.8 µM (active) | – |
| O=C(O)C(Cl)(c1ccccc1)c1ccccc1 | – | -2.62% [at 11.4 µM] (inactive) |
| CC(C)(Oc1ccc(CCNC(=O)c2ccc(Cl)cc2)cc1)C(=O)O | – | -13.4% [at 25.6 µM] (inactive) |
| c1ccc(Cc2nnc(Sc3ccccc3)c3ccccc23)cc1 | 5.01 µM (active) | – |
| O=S(=O)(c1ccccc1)N1CCC2(CCCN(Cc3ccncc3)C2)CC1 | 0.316 µM (active) | – |

| SMILES | AC50 | activity, negative = inhibition |
| --- | --- | --- |
| O=C1[C@@H]2[C@H]3[C@H](O)[C@H](O)C/C(=N/OCc4ccccc4)[C@H]3CC[C@H]2C(=O)N1c1ccc(F)cc1F | – | -4.38% [at 11.4 µM] (inactive) |
| Cc1ccc(S(=O)(=O)N[C@H]2COC(=O)C/C=C\[C@@H](C)COC(=O)C/C=C\[C@@H]2C)cc1 | – | 12.1% [at 11.4 µM] (inactive) |
| N#C/C(=C\Nc1ccccn1)C(=O)c1ccco1 | – | -6.24% [at 11.4 µM] (inactive) |
| COc1ccc(S(N)(=O)=O)cc1C(=O)NCCCN1CCN(c2ccc(C)cc2)CC1 | inactive | – |
| CC(=O)N[C@@H](CC(=O)O)C(=O)O | inactive | – |
| CCCCC/C=C\C[C@H](O)/C=C\c1cccc(C[C@H](O)CCCCO)n1 | inactive | – |
| CC(C)[C@H](Sc1nc(N)nc2nc[nH]c12)C(=O)O | – | 22.9% [at 11.4 µM] (inactive) |
| COc1ccc2[nH]cc(CCNc3ncncc3-c3ccc(N(C)C)cc3)c2c1 | 1.58 µM (active) | – |
| CC(C)(C)c1cc2cccnc2n1Cc1ccccc1 | 10 µM (active) | – |
| COc1cc(C(=O)Oc2ccccc2/C=N/NC(=O)c2ccc(C)cc2)cc(OC)c1OC | 0.398 µM (active) | – |
| CC(C)OC(=O)CC12CN(C)CC(CC(=O)OC(C)C)(CN(C)C1)C2=O | inactive | – |
| Cc1ccc(S(=O)(=O)Oc2cc(S(=O)(=O)O)cc3cc(S(=O)(=O)O)cc(N)c23)cc1 | – | 7.86% [at 11.4 µM] (inactive) |
| NCCCCCCNS(=O)(=O)c1cccc2c(Cl)cccc12 | 200 nM (active) and 10 nM (active) | – |
| COc1cccc(Cn2c(=O)c(CCc3ccccc3)nc3cnc(N4CCN(C)CC4)nc32)c1 | 7.94 µM (active) | – |
| Cc1[nH]nc2nc(SCC(=O)NCC3CCCO3)n(-c3ccc(Br)cc3)c(=N)c12 (stereo not given) | 11.2 µM (active) | – |
| CN1CCN(c2ccnc(-c3ccoc3)n2)CC1 | inactive | – |
| O=c1c(O)c(-c2ccc(O)c(O)c2)oc2cc(O)cc(O)c12 | inactive | – |
| COc1ccc2nc(SCC(=O)NN)cc(C)c2c1 | inactive | – |
| CC(=O)O[C@H]1C2=CO[C@H](C)[C@H]3[C@H]4C5=C([C@H](O)[C@H]6O[C@@H]6C5=O)[C@H](O[C@H]4C)[C@@]23C(=O)[C@H]2O[C@@H]21 | – | 11.4% [at 11.4 µM] (inactive) |
| O=C(COc1ccc(Cl)cc1)N1CCN(Cc2ccc3c(c2)OCO3)CC1 | 5.01 µM (active) | – |
| O=CN1CCN(C[C@H](O)CN2CCCCC2)CC1 | – | 10.2% [at 11.4 µM] (inactive) |
